# Experimental data from PubChem BioAssay (NCATS).
# Entries with a potency or affinity are not part of this list. Active and inactive are the calls of the source. No rule for the calls is given here.
# Conditions: Ebola virus entry assay, green fluorescence channel
# Also: 0% is about no effect.
row,SMILES,efficacy
1,COC(=O)Nc1nc2ccc(C(=O)c3cccs3)cc2[nH]1,64.8% (inactive)
2,Cc1cc(OCCOCC[N+](C)(C)Cc2ccccc2)ccc1C(C)(C)CC(C)(C)C,-204% (inactive)
3,C=CC(=O)Nc1cc2c(Nc3ccc(F)c(Cl)c3)ncnc2cc1OCCCN1CCOCC1,99.2% (inactive)
4,COc1cc2c(N3CCN(C(=O)Nc4ccc(OC(C)C)cc4)CC3)ncnc2cc1OCCCN1CCCCC1,52% (inactive)
5,C#CCOC(C(=O)OCCN(C)C)(c1ccccc1)c1ccccc1,46% (inactive)
6,Cc1ncc([N+](=O)[O-])n1CCO,-56.3% (inactive)
7,O=c1[nH]cnc2c1ncn2[C@H]1CC[C@@H](CO)O1,-19.1% (inactive)
8,CCN(CC)C(=O)N[C@@H]1C=C2c3cccc4[nH]cc(c34)C[C@@H]2N(C)C1,16% (inactive)
9,CN1C[C@H](CNC(=O)OCc2ccccc2)C[C@@H]2c3cccc4c3c(cn4C)C[C@H]21,74.4% (inactive)
10,CCC[C@H](N[C@@H](C)C(=O)N1[C@H](C(=O)O)C[C@@H]2CCCC[C@@H]21)C(=O)OCC,-25% (inactive)
11,c1ccc2c(c1)OCC(C1=NCCN1)O2 (stereo not given),12.1% (inactive)
12,Cc1ccc(S(=O)(=O)N[C@@H](CCCCN)C(=O)CCl)cc1,32.6% (inactive)
13,Cn1cc[nH]c1=S,-16% (inactive)
14,O=[N+]([O-])c1cc([As](=O)(O)O)ccc1O,-13% (inactive)
15,CC1=C(C(=O)O)N2C(=O)[C@@H](NC(=O)[C@H](N)c3ccc(O)cc3)[C@H]2SC1,-8.88% (inactive)
16,COc1ccc(Cc2nccc3cc(OC)c(OC)cc23)cc1OC,13% (inactive)
17,CN1CC(=O)N/C1=N/C(=O)Nc1cccc(Cl)c1,-15.3% (inactive)
18,CCCN1CCC[C@@H]2Cc3nc(N)ncc3C[C@H]21,40.4% (inactive)
19,Clc1ccc(COC(Cn2ccnc2)c2ccc(Cl)cc2Cl)cc1 (stereo not given),-214% (inactive)
20,CC[C@@H](CO)NC(=O)[C@@H]1C=C2c3cccc4[nH]cc(c34)C[C@H]2N(C)C1,-16.2% (inactive)
